In ChEMBL document CHEMBL4888484, “Replenishing the malaria drug discovery pipeline: Screening and hit evaluation of the MMV Hit Generation Library 1 (HGL1) against asexual blood stage Plasmodium falciparum ,using a nano luciferase reporter read-out” (2022):
Among all 150,000 compounds or so, about 540 (0.36%) showed an effect of 50% or more. The sample as a whole holds a higher share of strong results than the screen did.

These molecules were tested on Plasmodium falciparum (assay: Primary screen in NF54 nanoGlo assay, in single point, at 2uM, 72h; a lower Z score goes with more inhibition). Settings: timepoint 72 hour.
Format: functional, Erythrocyte
With `Nc1c(S(=O)(=O)c2ccc(Cl)cc2)c2nc3ccccc3nc2n1Cc1ccc(F)cc1` the “% Inhibition” value was -2% and the Z score was 0.21. In the case of `Cc1cc(C)c2c(c1)N(C(=O)Cc1cnccc1C)CCO2`, the “% Inhibition” value is reported as -7% and the Z score is reported as 0.88. In the case of `O=C(NCc1ccccc1)c1[nH]cnc1C(=O)N1CCCCC1`, the “% Inhibition” value is reported as 11% and the Z score is reported as -1.23. In the case of `CC1CCN(c2nccnc2Oc2ccc(C(=O)N3CCN(c4ccccc4Cl)CC3)cc2)CC1`, the “% Inhibition” value is reported as 11% and the Z score is reported as -1.7. `CC(C)(C)CCCC(=O)NCCn1cnnc1C1CC1` was tested, and the “% Inhibition” value was -7% and the Z score was 1.32. `COc1ccnc(C(=O)N(Cc2cnn(C)c2)C(C)C)c1` was tested, and the “% Inhibition” value was -10% and the Z score was 1.37. For `CC[n+]1ccc(-c2ncc(-c3ccc(C(C)(C)C)cc3)o2)cc1`, the “% Inhibition” value was 66% and the Z score was -12.84. `c1ccc(CC2(c3nc(-c4cnccn4)no3)CCC2)cc1` was tested, and the “% Inhibition” value was 13% and the Z score was -2.33. With `CN1CC[C@@H](CNC(=O)c2ccnc3c2ncn3C)[C@@H]1c1cccnc1` the “% Inhibition” value was 1% and the Z score was -0.18. `C[C@H](NCC1(c2c(F)cccc2F)CC1)c1cnn(C)c1` was tested, and the “% Inhibition” value was -3% and the Z score was 0.45. In the case of `O=C(CN1C(=O)c2ccccc2C1=O)NC1CCN(Cc2ccccc2)CC1`, the “% Inhibition” value is reported as 4% and the Z score is reported as -0.5. With `CC(C)c1cc(=O)[nH]c(-n2nc(C3CC3)cc2NC(=O)Cc2ccc(Cl)cc2)n1` the “% Inhibition” value was 74% and the Z score was -12.5. `Cc1nn(-c2ccccn2)c(O)c1C(c1ccccc1)c1c(C)nn(-c2ccccn2)c1O` was tested, and the “% Inhibition” value was 96% and the Z score was -9.38. `CC1(C)C[C@@H](NC(=O)[C@H]2CC[C@H](Cn3cnc4ccccc4c3=O)CC2)CCO1` was tested, and the “% Inhibition” value was -6% and the Z score was 0.79. For `CC(C(=O)Nc1ccc(Cl)cn1)N1CCCC(c2ccn[nH]2)C1` (centres undefined), the “% Inhibition” value was 5% and the Z score was -0.83. With `Nc1nnc(N[C@H]2COc3ccccc32)[nH]1` the “% Inhibition” value was 0% and the Z score was 0.03. For `COc1ccc(Br)cc1NC(=O)N(C)CCCn1ccnc1`, the “% Inhibition” value was 8% and the Z score was -0.86. In the case of `O=S(=O)(NC1CCc2ccc(Cl)cc21)[C@H]1COC[C@@H]1O` (some centres undefined), the “% Inhibition” value is reported as -11% and the Z score is reported as 1.47. In the case of `Cc1cc(C(=O)N[C@@H](C)c2nc(-c3cccnc3)cs2)cc(O)n1`, the “% Inhibition” value is reported as 51% and the Z score is reported as -3.53. `CCOc1ccc(S(=O)(=O)N[C@H]2CC[C@@H](CC(=O)O)C2)c(C)c1` was tested, and the “% Inhibition” value was -1% and the Z score was 0.16. With `COc1nc(NC2CCS(=O)(=O)CC2)ncc1F` the “% Inhibition” value was 65% and the Z score was -7.11. With `CCc1nn(C)cc1NC(=O)N1CCN(C(=O)c2ccc(F)cc2)CC1` the “% Inhibition” value was 5% and the Z score was -0.74. For `CN(C)CCNS(=O)(=O)c1c[nH]c2c(Br)cccc12`, the “% Inhibition” value was 31% and the Z score was -3.96. `COc1ccc(-c2cc(C(F)(F)F)nc(-n3nc(-c4cccc(C)c4)c(C)c3-c3cccc(C)c3)n2)cc1` was tested, and the “% Inhibition” value was -7% and the Z score was 1.42. In the case of `Cc1nc2ccc(NC(=O)Nc3ccc(F)cc3F)cc2s1`, the “% Inhibition” value is reported as -9% and the Z score is reported as 1.17. `O=C(CN1C(=O)N[C@]2(CCc3cc(Cl)ccc32)C1=O)c1ccc2c(c1)OCO2` was tested, and the “% Inhibition” value was 0% and the Z score was -0.01. `CCS(=O)(=O)CCNC(=O)c1ccnc(C(C)C)n1` was tested, and the “% Inhibition” value was -4% and the Z score was 0.73. With `O=C(N[C@@H](CN1CCCC1)c1ccccc1)N1CCC(c2ccn[nH]2)CC1` the “% Inhibition” value was 50% and the Z score was -8.21. In the case of `COc1ccc(-c2n[nH]c3c2[C@@H](c2ccc(OCc4ccccc4F)cc2)CC(=O)O3)cc1`, the “% Inhibition” value is reported as -7% and the Z score is reported as 1.23. `N[C@@H](c1ccc2c(c1)CCO2)c1cc(Cl)ccc1Cl` was tested, and the “% Inhibition” value was 0% and the Z score was -0.02.
